From PubChem BioAssay (NCATS)
Several values for one entry are separate records, joined by “and”; a condition that tells them apart may be missing. Equal entries are not always repeated. Inconclusive results are not listed. Entries that show only a call come without a potency. The source holds several records for some structures; these can differ, active in one and inactive in another. Activity calls are given as the source filed them. The call rests on the fitted dose curve; in most records, active means well fitted curve in the direction sought with a large enough effect; inconclusive means small, poorly fitted or top-dose-only effect, or another doubt; inactive means no such curve, though single readings can be large; an effect the other way counts as inactive or inconclusive.

How the values were obtained:
[1] = biological target: Rap guanine nucleotide exchange factor 3 (Homo sapiens) (UniProt O95398); test: Confirmatory qHTS for antagonist of cAMP-regulated guanine nucleotide exchange factor 3 (EPAC1) (AID 1645880); further: nearly all actives have a fitted effect of over 55% in size; further: potency means the concentration at half of the fitted maximal effect
Chain of Rap guanine nucleotide exchange factor 3 (Homo sapiens) (O95398 whole entry, looked up): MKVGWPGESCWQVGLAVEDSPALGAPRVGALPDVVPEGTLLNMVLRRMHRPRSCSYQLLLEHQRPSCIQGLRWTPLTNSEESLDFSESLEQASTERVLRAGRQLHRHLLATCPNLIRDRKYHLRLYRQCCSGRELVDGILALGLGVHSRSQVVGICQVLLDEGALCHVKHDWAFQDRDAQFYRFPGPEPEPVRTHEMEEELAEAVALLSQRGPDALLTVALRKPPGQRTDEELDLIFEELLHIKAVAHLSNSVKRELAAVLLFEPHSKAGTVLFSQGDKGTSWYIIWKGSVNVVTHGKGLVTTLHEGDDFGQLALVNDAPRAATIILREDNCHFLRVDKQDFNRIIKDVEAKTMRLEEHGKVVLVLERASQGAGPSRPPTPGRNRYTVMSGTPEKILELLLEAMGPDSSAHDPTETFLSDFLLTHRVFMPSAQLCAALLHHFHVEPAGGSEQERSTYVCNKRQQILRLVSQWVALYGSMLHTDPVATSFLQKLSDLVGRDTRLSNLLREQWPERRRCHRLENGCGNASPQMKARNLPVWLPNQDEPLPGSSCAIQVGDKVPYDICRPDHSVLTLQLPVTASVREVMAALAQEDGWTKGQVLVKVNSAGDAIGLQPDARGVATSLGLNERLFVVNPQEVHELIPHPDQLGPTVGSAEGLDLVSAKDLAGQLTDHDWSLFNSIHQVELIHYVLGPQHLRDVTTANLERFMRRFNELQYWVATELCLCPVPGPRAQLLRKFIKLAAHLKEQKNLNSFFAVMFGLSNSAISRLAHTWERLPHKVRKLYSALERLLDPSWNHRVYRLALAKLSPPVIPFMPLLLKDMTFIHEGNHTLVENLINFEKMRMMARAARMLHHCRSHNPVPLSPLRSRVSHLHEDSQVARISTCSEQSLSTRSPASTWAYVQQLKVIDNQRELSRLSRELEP
Outline: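 Nucleotide exchange uses 100 nM EPAC1, 250 nM RAP1B-BODIPY-GDP and 50 uM GDP, with compounds in a concentration-titration series. After 5 min at room temperature, fluorescence (480 nm ex/540 nm em) is read every 5 min for 30 min. Data are normalized to control ATA and DMSO.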

[2] = biological target: Rap guanine nucleotide exchange factor 3 (Homo sapiens) (UniProt O95398); test: Confirmatory qHTS for agonist of cAMP-regulated guanine nucleotide exchange factor 3 (EPAC1) (AID 1645881); further: nearly all actives have a fitted effect of over 75% in size; further: potency means the concentration at half of the fitted maximal effect;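 on activation: EPAC1 catalysed release of BODIPY-GDP from Rap1B seen as fluorescence loss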
[3] = biological target: Rap guanine nucleotide exchange factor 4 (Homo sapiens) (UniProt Q8WZA2); test: Confirmatory qHTS for agonist of cAMP-regulated guanine nucleotide exchange factor 4 (EPAC2) (AID 1645884);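 further: nucleotide exchange releases bodipy-GDP from Rap1 and this lowers its fluorescence; nearly all actives have a fitted effect of over 65% in size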; further: potency means the concentration at half of the fitted maximal effect
Chain of Rap guanine nucleotide exchange factor 4 (Homo sapiens) (Q8WZA2 whole entry, looked up): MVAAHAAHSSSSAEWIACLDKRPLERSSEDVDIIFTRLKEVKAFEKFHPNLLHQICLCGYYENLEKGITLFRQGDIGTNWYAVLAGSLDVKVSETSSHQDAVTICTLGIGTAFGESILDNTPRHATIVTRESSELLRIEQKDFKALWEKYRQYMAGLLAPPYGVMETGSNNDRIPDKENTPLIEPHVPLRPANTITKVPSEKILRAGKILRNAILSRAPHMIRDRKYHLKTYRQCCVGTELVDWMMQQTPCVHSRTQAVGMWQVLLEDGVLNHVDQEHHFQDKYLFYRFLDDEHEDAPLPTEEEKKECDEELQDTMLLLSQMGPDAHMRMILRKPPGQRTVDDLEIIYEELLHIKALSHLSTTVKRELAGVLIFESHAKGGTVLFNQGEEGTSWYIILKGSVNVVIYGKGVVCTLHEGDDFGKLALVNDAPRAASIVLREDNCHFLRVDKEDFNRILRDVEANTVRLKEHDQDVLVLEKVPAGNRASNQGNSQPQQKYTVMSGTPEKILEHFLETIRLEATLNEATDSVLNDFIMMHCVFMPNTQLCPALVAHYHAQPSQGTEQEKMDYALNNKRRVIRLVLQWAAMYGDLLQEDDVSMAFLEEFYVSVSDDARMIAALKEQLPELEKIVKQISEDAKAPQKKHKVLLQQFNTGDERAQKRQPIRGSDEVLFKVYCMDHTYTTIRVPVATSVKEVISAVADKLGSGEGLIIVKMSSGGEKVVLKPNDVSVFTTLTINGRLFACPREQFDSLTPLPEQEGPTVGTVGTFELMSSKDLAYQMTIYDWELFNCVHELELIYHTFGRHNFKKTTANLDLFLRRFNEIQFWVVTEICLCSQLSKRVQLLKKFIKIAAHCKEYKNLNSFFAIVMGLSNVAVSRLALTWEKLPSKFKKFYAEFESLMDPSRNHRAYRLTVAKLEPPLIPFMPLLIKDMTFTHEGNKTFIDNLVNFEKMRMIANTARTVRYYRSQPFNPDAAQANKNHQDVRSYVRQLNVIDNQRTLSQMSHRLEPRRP

[4] = biological target: Rap guanine nucleotide exchange factor 4 (Homo sapiens) (UniProt Q8WZA2); test: Confirmatory qHTS for antagonist of cAMP-regulated guanine nucleotide exchange factor 4 (EPAC2) (AID 1645885); further: nearly all actives have a fitted effect of over 25% in size; further: potency means the concentration at half of the fitted maximal effect
[5] = biological target: Rap guanine nucleotide exchange factor 3 (Homo sapiens) (UniProt O95398); test: Counterscreen qHTS for antagonist of cAMP-regulated guanine nucleotide exchange factor 3 (EPAC1) (AID 1645888);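 further: fluorescence loss as bound BODIPY-GDP is released from Rap1B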
Outline: (§1)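 Rap1B-BODIPY-GDP 250 nM + GDP 50 uM; cpds 7-pt, final 9.74 nM–152 uM (activator mode) or from 7.32 nM upwards (inhibitor mode); RT; FI 480/540 nm at 5 and 30 min, then ± cAMP, reread.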

[6] = biological target: Rap guanine nucleotide exchange factor 3 (Homo sapiens) (UniProt O95398); test: Counterscreen qHTS for agonist of cAMP-regulated guanine nucleotide exchange factor 3 (EPAC1) (AID 1645889); further: nearly all actives have a fitted effect of over 40% in size; further: potency means the concentration at half of the fitted maximal effect
Outline: as §1

Row | SMILES | Potency [1] | Potency [2] | Potency [3] | outcome [4] | Potency [5] | Potency [6] | Potency [4] | activation [3] | activity change, negative = inhibition [5] | activation [6]
1 | Cc1ccc2[nH]cc(C(c3ccccc3)c3cccs3)c2c1 (stereo unspecified) | inactive | inactive | inactive | inactive [at 12.7 µM] | inactive | inactive | – | – | – | –
2 | O=S1(=O)CCN2C(Cc3ccc(SC(F)F)cc3)=CSC2=N1 | inactive | inactive | inactive | – | inactive | inactive | inactive | – | – | –
3 | COc1ccc(/C=C\c2onc(C)c2S(=O)(=O)N2CCC(C(=O)NCCC(C)C)CC2)cc1 | inactive | inactive | – | – | – | – | inactive | 8.7% [at 17.1 µM, percent relative to cAMP agonist control] (inactive) | -14.8% [at 30.8 µM] (inactive) | 19.1% [at 30.8 µM] (inactive)
4 | Cc1cc(Br)c2c(c1)C(O)(N1CCCCC1C)C(=O)N2 (stereo unspecified) | inactive | inactive | – | – | – | – | inactive | 10.3% [at 17.1 µM, percent relative to cAMP agonist control] (inactive) | -0.193% [at 30.8 µM] (inactive) | 19.4% [at 30.8 µM] (inactive)
5 | CCOCCCn1c(=N)c(C(=O)NC(C)c2ccccc2)cc2c(=O)n3cccc(C)c3nc21 (stereo unspecified) | inactive | inactive | inactive | – | inactive | inactive | inactive | – | – | –
6 | CC(=O)Nc1nc(C)c(Oc2ccc(Cl)cc2Cl)c(=O)[nH]1 | inactive | inactive | – | – | – | – | inactive | 0% [at 17.1 µM, percent relative to cAMP agonist control] (inactive) | -5.48% [at 30.8 µM] (inactive) | 7.36% [at 30.8 µM] (inactive)
7 | Cc1ccc2[nH]cc(C(c3ccccc3)c3ccc(C)s3)c2c1 (stereo unspecified) | inactive | inactive | inactive | – | inactive | inactive | inactive | – | – | –
8 | COc1ccccc1Sc1nc(-c2ccccc2)ncc1OC | inactive | inactive | – | – | – | – | inactive | 11.6% [at 17.1 µM, percent relative to cAMP agonist control] (inactive) | 8.06% [at 30.8 µM] (inactive) | 18.8% [at 30.8 µM] (inactive)
9 | COc1ccc(C2c3c(-c4ccccc4O)n[nH]c3C(=O)N2Cc2ccco2)cc1 (stereo unspecified) | inactive | inactive | inactive | – | inactive | inactive | inactive and 37.9 µM (active) | – | – | –
10 | CC(=O)NC(C)c1nc2ccccc2n1Cc1ccccc1Cl (stereo unspecified) | inactive | inactive | inactive | – | inactive | inactive | inactive | – | – | –
11 | N#CC(C(=O)NCc1ccco1)c1nc2ccccc2nc1N1CCOCC1 (stereo unspecified) | inactive | inactive | – | – | – | – | inactive | 4.26% [at 17.1 µM, percent relative to cAMP agonist control] (inactive) | -11.6% [at 30.8 µM] (inactive) | 19.4% [at 30.8 µM] (inactive)
12 | COc1cc(Cl)c(C)cc1NC(=O)c1ccc(CN2C(=O)CCn3nc(C)cc32)cc1 | inactive | inactive | inactive | – | inactive | inactive | inactive | – | – | –
13 | Oc1ccc(NCc2ccccc2OCc2ccccc2)cc1 | inactive | inactive | inactive | – | inactive | – | inactive | – | – | 20.2% [at 30.8 µM] (inactive)
14 | Cc1ccccc1-c1cc(C(=O)NCc2ccc3c(c2)OCO3)n(CC2CC(c3cccnc3)=NO2)n1 (stereo unspecified) | inactive | inactive | inactive | – | inactive | inactive | inactive | – | – | –
15 | O=C(CC[C@H]1O[C@@H](n2ccc(=O)[nH]c2=O)[C@H](O)[C@@H]1O)NCc1cccc2ccccc12 | inactive | inactive | inactive | – | inactive | inactive | inactive | – | – | –
16 | CCNC(C(=O)c1c[nH]c2c(CC)cccc12)c1ccccc1 (stereo unspecified) | inactive | inactive | inactive | – | inactive | inactive | inactive | – | – | –
17 | CC(=O)CCc1oc2ccc(C)cc2c1-c1ccc(C)o1 | inactive | inactive | – | – | – | – | inactive | 9.77% [at 17.1 µM, percent relative to cAMP agonist control] (inactive) | -33.7% [at 30.8 µM] (inactive) | 31.9% [at 30.8 µM] (inactive)
18 | COC(=O)c1scc(C#N)c1N/N=C(\C#N)S(=O)(=O)c1ccc(Cl)cc1 | 47.8 µM (active) | inactive | inactive | – | inactive | inactive | inactive | – | – | –

Row | SMILES | Potency [1] | Potency [2] | Potency [3] | outcome [4] | Potency [5] | Potency [6] | Potency [4] | activation [3] | activity change, negative = inhibition [5] | activation [6]
19 | COc1ccc(/C=C/C(=O)c2ccncc2)c2ccccc12 | inactive | inactive | – | – | – | – | inactive | -6.66% [at 17.1 µM, percent relative to cAMP agonist control] (inactive) | -0.831% [at 30.8 µM] (inactive) | 15.3% [at 30.8 µM] (inactive)
20 | Cc1ccc(C(CCN(Cc2ccccc2)C(=O)c2ccco2)c2ccco2)cc1 (stereo unspecified) | 37.9 µM (active) | inactive | inactive | – | inactive | inactive | 53.6 µM (active) | – | – | –
21 | CCOC(=O)c1cc2n(c1N)-c1ccccc1C2=O | inactive | 100 µM (active) | 100 µM (active) | – | inactive | 31.6 µM (active) | 23.9 µM (active) | – | – | –
22 | CCCc1cc2c(cc1N(C)S(=O)(=O)c1ccccc1)OCO2 | inactive | inactive | inactive | – | inactive | inactive | inactive | – | – | –
23 | C#CCOc1ccc(/C=C2/C(=O)N(c3cccc(C(=O)O)c3)N=C2C)cc1OC | inactive | inactive | – | – | – | – | inactive | 5.95% [at 17.1 µM, percent relative to cAMP agonist control] (inactive) | 6.78% [at 30.8 µM] (inactive) | 10.5% [at 30.8 µM] (inactive)
24 | O=C(Nc1ccncc1)c1ccc2ncsc2c1 | inactive | inactive | inactive | – | inactive | inactive | inactive | – | – | –
25 | COc1cccc(CN2CC(O)=C(c3nc(-c4ccc(Cl)cc4)cs3)C2=N)c1 | inactive | inactive | – | – | – | – | inactive | 0.958% [at 17.1 µM, percent relative to cAMP agonist control] (inactive) | -19.7% [at 30.8 µM] (inactive) | 0.754% [at 30.8 µM] (inactive)
26 | COc1ccc(C=NNc2ccc([N+](=O)[O-])cc2S(=O)(=O)Nc2ccccc2C(=O)O)cc1OC | 25.1 µM (active) | inactive | – | – | – | – | inactive | -2.2% [at 17.1 µM, percent relative to cAMP agonist control] (inactive) | -11.2% [at 30.8 µM] (inactive) | 21.9% [at 30.8 µM] (inactive)
27 | CS/C(N)=N/N=C/c1c(O)ccc2ccccc12 | 21.3 µM (active) | inactive | inactive | – | inactive | inactive | inactive | – | – | –
28 | Cc1ccc(S(=O)(=O)/N=C2/NC(=O)/C(=C\c3cc(Br)cc(Br)c3O)S2)cc1 | 16.9 µM (active) | inactive | inactive | – | inactive | inactive | inactive | – | – | –
29 | COc1cccc(NC(=O)CN(C)C(=O)CNC(=O)c2ccc(Oc3ccccc3)cc2)c1 | inactive | inactive | – | – | – | – | inactive | 6.73% [at 17.1 µM, percent relative to cAMP agonist control] (inactive) | -3.89% [at 30.8 µM] (inactive) | 29.7% [at 30.8 µM] (inactive)
30 | Cc1ccc(C(=O)O/N=C(\c2ccccc2)c2cccnc2)cc1 | inactive | inactive | – | – | – | – | inactive | -3.55% [at 17.1 µM, percent relative to cAMP agonist control] (inactive) | 3.07% [at 30.8 µM] (inactive) | 8.08% [at 30.8 µM] (inactive)
31 | CC(NCc1cccn1C)c1ccccc1 (stereo unspecified) | inactive | inactive | inactive | – | inactive | inactive | inactive | – | – | –
32 | CC1(C(=O)NS(=O)(=O)c2ccc(Cl)s2)CCN1C(=O)c1ccc(C2CCCCC2)cc1 (stereo unspecified) | 79.4 µM (active) | inactive | – | – | – | – | inactive | 6.57% [at 17.1 µM, percent relative to cAMP agonist control] (inactive) | -3.31% [at 30.8 µM] (inactive) | -4.08% [at 30.8 µM] (inactive)
33 | CC1=NOC(=O)/C1=C\c1ccc(-c2ccc(Cl)cc2Cl)o1 | 15.8 µM (active) | inactive | – | – | – | – | inactive | -0.185% [at 17.1 µM, percent relative to cAMP agonist control] (inactive) | -37.2% [at 30.8 µM] (inactive) | 15.1% [at 30.8 µM] (inactive)
34 | COc1cccc(CC(=O)Nc2ccc(S(=O)(=O)Nc3nccs3)cc2)c1 | inactive | inactive | – | – | – | – | inactive | -3.47% [at 17.1 µM, percent relative to cAMP agonist control] (inactive) | -17.8% [at 30.8 µM] (inactive) | 9.39% [at 30.8 µM] (inactive)
35 | C=CCc1ccccc1Oc1cc(OC)nc(N)n1 | inactive | inactive | – | – | – | – | inactive | -1.65% [at 17.1 µM, percent relative to cAMP agonist control] (inactive) | -22.4% [at 30.8 µM] (inactive) | -1.76% [at 30.8 µM] (inactive)
36 | CC(=N\NC(=O)c1ccccc1)/C(=N/O)C(=O)Nc1ccccc1 | 3.16 µM (active) | inactive | – | – | – | – | inactive | 7.97% [at 17.1 µM, percent relative to cAMP agonist control] (inactive) | 9.03% [at 30.8 µM] (inactive) | 27.9% [at 30.8 µM] (inactive)
